# Experimental data: PubChem BioAssay (EPA / NIEHS)
# Values joined by “and” are separate entries in the source; they are usually repeats but may differ in a detail not shown here. Equal values may be shown once. More than one record can exist for a structure, and the calls need not agree. Active and inactive are the calls of the source. Rule for the calls: active = hit-call score of the fitted dose curve at least 0.9, where 1 is the maximum; inactive = score below 0.9.
# Read-out: Interferon-gamma inducible Protein 10 (IP10), CXCL10 (gene 3627)
# Assay: BSK_BE3C_IP10: BioMAP Diversity Plus: BE3C Assay for Interferon-gamma inducible Protein 10 (IP10) Biomarker Activity (AID 2283034)
# Conditions: primary human bronchial epithelial cells; actives raise or lower the signal
# Experimental: BSK_BE3C is a cell-based, multiplexed-readout assay that uses bronchial epithelial cell, a human lung primary cell, with measurements taken at 24 hours after chemical dosing in a 96-well plate.BSK_BE3C_IP10 is an assay component measured in the BSK_BE3C assay. It measures IP-10 antibody related to regulation of gene expression using ELISA technology.Data from the assay component BSK_BE3C_IP10 was analyzed into 1 assay endpoint. This assay endpoint, BSK_BE3C_IP10, was analyzed with bidirectional fitting relative to DMSO as the negative control and baseline of activity. Using a type of binding reporter, gain or loss-of-signal activity can be used to understand changes in the signaling as they relate to the gene CXCL10. Furthermore, this assay endpoint can be referred to as a primary readout, because this assay has produced multiple assay endpoints where this one serves a signaling function. To generalize the intended target to other relatable targets, this assay endpoint is annotated to the cytokine intended target family, where the subfamily is chemotactic factor.
# The levels of cell surface (or secreted, indicated by the prefix "s") biomarker endpoints were measured by ELISA. Overt cytotoxicity to cells in confluent adherent cultures (all systems other than the BT system) was assessed by measuring total protein levels using sulforhodamine B (SRB) staining in parallel cultures at the time of biomarker measurements, indicated as SRB endpoints. For proliferation assays for adherent cell types, individual cell types are cultured at sub-confluence and relative cell numbers quantified by SRB staining at time points optimized for each system (48 h: 3C and CASM3C systems; 72 h: BT and HDF3CGF systems; 96 h: SAg system). SRB was performed by staining cells with 0.1% SRB after fixation with 10% TCA and reading wells at 560 nm.Viability and proliferation of PBMC (T cells) was quantified by Alamar Blue reduction for the SAg and BT systems. For PBMC viability (referred to as PBMC Cytotoxicity within the assay endpoint names), cells were plated (75,000/well in a 96-well plate) and then chemical samples added for 1 h before addition of activators, SEB and TSST-1 (20 ng/mL final concentration each). Cells were incubated for 90 h. Then, Alamar Blue (20 uL/well) (Invitrogen, Cat DAL1100) was added for 6 h, and the plates were read with a fluorescence microplate reader at 546/580 nm (excitation/emission). For PBMC proliferation, cells were plated and activated as above but incubated for only 16 h prior to addition of Alamar Blue. Plates were read after 6 h.
Structure (SMILES),outcome,AC50
C1CN(CCOCCN2CCOCC2)CCO1,inactive,–
COc1ccccc1Oc1c(NS(=O)(=O)c2ccc(C(C)(C)C)cc2)nc(-c2ncccn2)nc1OCCO,inactive,–
CCCCCCC(O)CCCCCCCCCCC(=O)OC (stereo not drawn),–,9.22 µM (active)
CC[N+](CC)(CC(=O)Nc1c(C)cccc1C)Cc1ccccc1 (tested in a mixture with another compound),inactive,–
CCCCCCCCCCC1CO1 (stereo not drawn),–,30.6 µM (active)
CC[N+](CC)(CC(=O)Nc1c(C)cccc1C)Cc1ccccc1,inactive,–
CC(C)CC(=O)CC(C)CC(C)C (stereo not drawn),–,36.9 µM (active)
Oc1cccc2ccccc12,inactive,–
CN(C)Cc1cc(C(C)(C)C)c(O)c(C(C)(C)C)c1,inactive,–
Cc1cccnc1,inactive,–
O=C(C(=O)c1ccccc1)c1ccccc1,inactive,–
Cc1c(C(N)=O)cc([N+](=O)[O-])cc1[N+](=O)[O-],inactive,32.6 µM (active)
Sc1nc2ccccc2s1,inactive,–
CC(C)C1OCCN1CCOC(=O)NCCCCCCNC(=O)OCCN1CCOC1C(C)C (stereo not drawn),inactive,–
CCCCCCCCCC/C=C/C1CC(=O)OC1=O (stereo not drawn),–,18.4 µM (active)
COC(=O)/C=C\C(=O)OC,–,20 µM (active)
CCC[Si](OC(C)=O)(OC(C)=O)OC(C)=O,inactive,–
OC(C(F)(F)F)(C(F)(F)F)C(O)(C(F)(F)F)C(F)(F)F,–,42.6 µM (active) and 43.6 µM (active)
CCCCCCCCCCCCCCCCCC[N+](C)(C)C,–,2.69 µM (active)
CN(C)CCC(c1ccc(Cl)cc1)c1ccccn1 (stereo not drawn),inactive,–
Cc1cc(-n2nc3ccc(Cl)cc3n2)c(O)c(C(C)(C)C)c1,inactive,–
COc1cc(CNC(=O)CCCC/C=C/C(C)C)ccc1O,inactive,–
CCC(C)=NO,inactive,–
CN(C)c1ccc(C(c2ccccc2)c2ccc(N(C)C)cc2)cc1,–,10.7 µM (active)
O=[N+]([O-])c1cc(S(=O)(=O)Nc2ccccc2)ccc1Nc1ccccc1,–,32.4 µM (active) and 31.9 µM (active)
COc1ccc(C(=O)c2ccccc2O)c(O)c1,inactive,–
CCCCC(CC)COC(=O)C=Cc1ccc(OC)cc1 (stereo not drawn),inactive,–
